Laboratory results published in PubChem BioAssay AID485290 (National Center for Advancing Translational Sciences (NCATS), 2010).
Several values for one entry are separate records, joined by “and”; a condition that tells them apart may be missing. Identical values can stand only once. Screen size: about 350,000 compounds; about 990 (0.28%) were called active. Inconclusive results (about 2%) are left out. Calls follow the shape of the dose curve; as a rule, active = well fitted inhibition curve with a large enough effect; inconclusive = small, poorly fitted or top-dose-only effect; inactive = no such curve, though single readings can be large or run the other way. The full list was thinned out, with actives kept by preference. Where a structure was tested more than once in an assay, its records may differ in their call.

Target: Tyrosyl-DNA phosphodiesterase 1 (Homo sapiens) (UniProt Q9NUW8)
Sequence (Q9NUW8 whole entry, looked up): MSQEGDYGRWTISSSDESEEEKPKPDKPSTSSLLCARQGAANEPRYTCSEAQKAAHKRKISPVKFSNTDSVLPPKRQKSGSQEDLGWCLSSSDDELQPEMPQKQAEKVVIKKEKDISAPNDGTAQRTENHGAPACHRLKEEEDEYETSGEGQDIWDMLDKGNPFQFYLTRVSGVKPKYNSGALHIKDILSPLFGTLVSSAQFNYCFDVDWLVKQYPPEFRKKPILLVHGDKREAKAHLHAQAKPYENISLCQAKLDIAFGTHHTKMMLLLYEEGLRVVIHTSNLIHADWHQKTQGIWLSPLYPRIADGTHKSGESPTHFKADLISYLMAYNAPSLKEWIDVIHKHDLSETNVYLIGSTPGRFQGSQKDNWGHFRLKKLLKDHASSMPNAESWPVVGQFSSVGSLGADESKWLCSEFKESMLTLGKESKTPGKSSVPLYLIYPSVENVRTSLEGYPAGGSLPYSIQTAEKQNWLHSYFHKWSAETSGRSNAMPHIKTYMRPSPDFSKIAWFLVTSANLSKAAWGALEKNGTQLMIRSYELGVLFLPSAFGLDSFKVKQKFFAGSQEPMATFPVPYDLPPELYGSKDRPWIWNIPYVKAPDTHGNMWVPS
Assay: qHTS Assay for Inhibitors of Tyrosyl-DNA Phosphodiesterase (TDP1); also: nearly all actives have a fitted effect of over 40% in size
Conditions: recombinant TDP1, AlphaScreen DNA substrate cleavage; series mostly up to 130 µM; activity change, negative = inhibition: at the top concentration
Source text: NIH Molecular Libraries Probe Production Network [MLPCN]
NIH Chemical Genomics Center [NCGC]
Assay Provider: Yves Pommier and Christophe Marchand, National Cancer Institute
Assay Title: qHTS Assay for Inhibitors of Tyrosyl-DNA Phosphodiesterase (TDP1); also: nearly all actives have a fitted effect of over 40% in size
Human tyrosyl-DNA phosphodiesterase I (Tdp1) is a rational anticancer target because this enzyme is involved in the repair of DNA lesions created by the trapping of human DNA topoisomerase I (Top1) following treatment by anticancer agents such as camptothecins. Recombinant Tdp1 was expressed and purified from E. coli in the laboratory (Anthony et al, Nucleic Acids Research, 2007, Vol. 35, 4474-4484). A Tdp1 DNA substrate bearing a 5' biotin and a 3' phospho-tyrosine was obtained by custom synthesis. This oligonucleotidic DNA substrate was subsequently coupled to a fluorescein isothiocyanate (FITC) group via the free amino group present on the phospho-tyrosine. Tdp1 was screened against the NCGC small molecule library using the AlphaScreen (AS) detection method in which a streptavidin donor AS bead is bound at the 5' end and an anti-FITC AS acceptor bead is bound at the 3' end of the DNA oligonucleotidic substrate. In the presence of Tdp1, the enzyme cleaves the tyrosine-FITC group, leaving a 3' end phosphate on the DNA substrate. This cleavage reaction results in a loss of signal in AS.
[1] 3 ul of buffer is dispensed in columns 3 & 4 as negative control (no enzyme and maximum signal),
[2] 3 ul of enzyme (1 nM final) is dispensed in columns 1,2, 5-48,
[3] 1 ul of substrate (15 nM final) is dispensed throughout the plate,
[4] 1 ul of AS donor/acceptor bead mix (10 ug/ml final) is dispensed throughout the plate
3 ul of Tdp1 enzyme is dispensed to 1536-well Kalypsys black solid bottom plates. Compounds and controls (23 nl) are transferred via Kalypsys Pin Tool. The plates are incubated for 15 min at room temperature, and then 1 ul of substrate is added to start the reaction. After 5 min incubation at room temperature, 1 ul of AS donor/acceptor bead mix is added and the plates are further incubated for 10 min at room temperature. The detection is then performed on a PerkinElmer Envision reader.
% is scaled to controls: 0 for no effect and ±100 for the full control effect; potency is read from the fitted curve at half-maximal effect.

Potency, active:
Cc1ccc(C(=O)O)cc1-c1ccc(/C=C2\SC(=O)N(CC(=O)Nc3ccc4c(c3)OCO4)C2=O)o1 10 µM
CN(C)C(CNC(=O)c1ccc(OCc2cn3ccccc3n2)cc1)c1ccco1 (centres undefined) 14.1 µM
N#Cc1c(N2CCCCC2)nc(N)c2c(N)nc(SCC(=O)O)cc12 50.1 µM
COc1ccc(-c2nn(-c3ccccc3)cc2/C=C2/SC(=S)N(CCCC(=O)O)C2=O)c(C)c1 39.8 µM
Cc1cc(NC(=O)CSc2nc(=O)cc(N)n2-c2ccc(F)cc2)no1 100 µM
Cc1ccnc2nc(C(=O)Nc3nnc(-c4ccccc4)o3)nn12 50.1 µM
Cc1ccc(Cc2cnc(N)s2)o1 20 µM
O=c1[nH]c(=S)[nH]c2[nH]c(=S)[nH]c12 8.91 µM
CCOCN(C(=O)Cn1c(C(C)O)nc2ccccc21)c1c(C)cccc1CC (centres undefined) 89.1 µM
C=C1c2cccc(OC)c2O[C@H](C(=O)OCC)[C@@H]1CCCCCC 35.5 µM
C=CC1=C(C(=O)O)N2C(=O)[C@@H](NC(=O)/C(=N\OCC(=O)O)c3csc(N)n3)[C@H]2SC1 14.1 µM
O=C(CCNC(=O)c1ccccc1)NN=Cc1ccc(Br)o1 14.1 µM
CCOC(=O)C1=NO[C@@]2(C=C(Br)C(=O)[C@H]3O[C@H]32)C1 8.91 µM
O=C(CSc1nc2ccccc2c(=O)[nH]1)Nc1nc(-c2ccc(Br)cc2)cs1 12.6 µM
CN1C(=O)/C(=C/c2ccco2)SC1=Nc1cccc(C(=O)O)c1 25.1 µM
CC(=O)c1ccc(S(=O)(=O)N(C)CCCC(=O)N(C)Cc2ccccc2F)cc1 79.4 µM
Cc1cccc(N2CCN(S(=O)(=O)c3ccc4[nH]c(=O)c(=O)[nH]c4c3)CC2C)c1 (centres undefined) 35.5 µM

Potency, inactive and 50.1 µM (active):
Nc1ccc2c3c(cccc13)C(=O)NC2=O

Activity change, negative = inhibition, inactive:
CCCS(=O)(=O)Nc1cccc(-c2cn3ccsc3n2)c1 5.41%
Cc1nn2c(=O)cc(COC(=O)c3cccc(NC(=O)COc4ccccc4Cl)c3)nc2s1 -1.25%
Cc1cc(C)c(C#N)c(N2CCC(C(N)=O)CC2)n1 2.35%
CCOC(=O)c1ccc(NC(=O)c2c(NCc3cccs3)sc3c2CCCC3)cc1 9.48%
Cc1ccc(CCC(=O)Nc2ncc(Cc3cc(Cl)ccc3Cl)s2)o1 2.56%
CCOC(=O)c1ccc(NC(=O)CC2C(=O)N(c3ccccc3)C(=O)N2Cc2cccs2)cc1 (centres undefined) 8.97%
O=C(CNC(=O)c1ccc(Cl)cc1Cl)OC(C(=O)Nc1cc(C(F)(F)F)ccc1Cl)c1ccccc1 (centres undefined) 0.0717%
Cc1nn(C)cc1N1C(=O)c2cccc3c(N)ccc(c23)C1=O 3.53%
CCOC(=O)C1=NOC(Cn2cc(C(C)=O)c(=O)[nH]c2=O)C1 (centres undefined) 1.27%
Cc1ccc2nc(-c3ccncc3)cc(C(=O)Nc3ccc4c(c3)OCCO4)c2c1 -8.22%
COC(=O)c1ccccc1NC(=O)c1ccc(C#N)cc1 -0.089%
CCOc1cccc(C(=O)Nc2nnc(S(=O)(=O)N(C)c3ccc(C)cc3)s2)c1 0%
CC(=O)c1sc2nc(SCC(=O)N3CCCCC3)[nH]c(=O)c2c1C -13%
CC(C)NC(=O)C(=O)N/N=C/c1ccco1 -10.5%
CCN1CCN(C(c2ccc(C)cc2)c2c(O)cc(C)n(Cc3ccco3)c2=O)CC1 (centres undefined) 5.41%
CC(C)c1ccc(NC(=O)c2ccc(Cn3nc(N4CCN(c5ccccc5)CC4)ccc3=O)o2)cc1 0%
CC(C)COC(=O)c1ccc(NC(=O)C2C3C=CC(C3)C2C(=O)O)cc1 (centres undefined) 0.957%
COc1cccc(-n2c(N)cc(=O)nc2SCC(=O)Nc2cc(C)on2)c1 4.83%
O=[N+]([O-])c1ccc(S(=O)(=O)N2CCN(c3nc(-c4ccccc4)nc4ccccc34)CC2)cc1 2.79%
O=C(CCc1ccccc1)NCCc1cccs1 6.33%
CCCNC(=O)CN(Cc1ccccc1F)S(=O)(=O)c1ccc(C)cc1 0%
CCN(CCCNC(=O)c1ccc(Sc2ccc(C)cc2)c(NC(C)=O)c1)c1cccc(C)c1 7.79%
COc1ccc(C(=O)Nc2ccc(-n3nncc3-c3ccccc3)cc2)cc1OC 10.4%
COc1ccc(C2Nc3ccc(NC(=O)COC(C)=O)cc3C(=O)N2Cc2ccccc2)cc1COc1ccc(NC(C)=O)cc1 (centres undefined) -3.82%
O=C(CCNC(=O)c1ccccc1Cl)NN=Cc1ccco1 -19.3%
O=C(Nc1ccc(F)cc1F)c1ccc2c(=O)n3c(nc2c1)CCCCC3 0%
COC(=O)c1ccccc1NC(=O)c1ccc2c(=O)n3c(nc2c1)CCCCC3 5.06%
Cc1ccc(-c2nn3c(=O)cc(CN4CCN(C(=O)Nc5cccc(C(F)(F)F)c5)CC4)nc3s2)cc1 8.11%
COc1ccc(/C=C2\SC(=S)N(CCC(=O)Nc3ccccn3)C2=O)cc1OC 5.5% [at 0.0935 µM]
Cc1cc(=O)oc2cc(OC(C)C(=O)NCCc3ccc(S(N)(=O)=O)cc3)ccc12 (centres undefined) 3.75%
Cc1ccc(Cn2ncc3c4sc(C)cc4n(C)c3c2=O)c(C)c1 -17.4%
CN(CCOc1ccccc1)C(=O)c1cc(COc2c(F)cccc2F)on1 -0.184%
COc1ccc(C(=O)CSc2c(C(C)C)cnc3c2c(=O)n(C)c(=O)n3C)cc1 5.41%
COc1ccc(NC(=O)CCN2C(=O)/C(=C/c3ccc4c(c3)OCO4)SC2=S)cc1 2.5%
O=C(CSc1nc2ccc(Nc3nc(N4CCOCC4)nc(N4CCOCC4)n3)cc2s1)NCc1ccco1 7.41%
CCC(=O)Nc1cccc(-c2nc3cc(C)ccc3o2)c1 5.69%
COC(=O)c1ccc(NC(=O)CCc2c(C)nn(-c3ccc(N4CCCC4)nn3)c2C)cc1 4.54%
N#Cc1nc(Nc2cc(F)cc(Cl)c2)nc(NC2CCCC2)n1 -1.72%
Cc1noc(C)c1-c1ccc2ncnc(NCc3ccc(F)c(F)c3)c2c1 0.294%
COC(=O)c1ccc(NC(=O)CSc2n[nH]c(-c3ccccc3)n2)cc1 8.11%
C=CCCN(C(Cc1ccccc1)C(=O)OC)S(=O)(=O)c1cc(Br)ccc1Br (centres undefined) -9.71%
COc1cc(C(=O)NCCc2csc3nc(-c4ccccc4C)nn23)cc(OC)c1OC 8.88%
COc1ccc(-c2nc3sc(CCNC(=O)C(C)(C)C)c(C)n3n2)cc1 2.6%
COC(=O)c1cc(NC(=O)C2C3C=CC(C3)C2C(=O)O)cc(C(=O)OC)c1 (centres undefined) 5.21%
COc1ccccc1NC(=O)C(=O)c1cc(C)n(-c2ccccc2F)c1C 0%
Cc1cc(CN(C)C(=O)c2cc(COc3ccc(C)c(C)c3)on2)n[nH]1 4.51%
CC(=O)NCc1ccc(-c2csc(NC(=O)CCCc3nc4ccccc4c(=O)[nH]3)n2)cc1 2.93%
CC(C)c1ccc(C2CC(=O)N3CN(C4CCCCC4)CSC3=C2C#N)cc1 (centres undefined) 4.65%
COc1ccc(OC)c(CNC(=O)CCc2nc(-c3cccs3)no2)c1 0%
CCc1cccc(C)c1N(C(=O)Cn1c(CO)nc2ccccc21)C(C)COC (centres undefined) 4.37%
Cc1ccc(CCNC(=O)c2ccc(CS(=O)(=O)Cc3cccc(C)c3)o2)cc1 5.2%
Cc1cccc(N2CCN(S(=O)(=O)c3ccc(-c4cc(C)no4)s3)CC2C)c1 (centres undefined) 0.315%
CCCCNC(=O)Cn1c(SCc2cccc(Cl)c2)nc2ccncc21 0.301%
Cc1csc(NC(=O)CSc2nc(=O)cc(N)n2-c2ccc(F)cc2)n1 0.637%
Cc1cccc(NC(=O)CN2C(=O)c3ccccc3C2=O)c1C 3.47%
NC(=O)CSc1nnc(NC(=O)c2ccc3ccccc3c2)s1 -9.3%
CN(C)c1ccc(C(=O)NCC(=O)OC(C(=O)Nc2cc(C(F)(F)F)ccc2Cl)c2ccccc2)cc1 (centres undefined) -8.84%
Cc1nnc(SCC2=C(C(=O)O)N3C(=O)C(NC(=O)Cn4nc(C)c(Cl)c4C)C3SC2)s1 (centres undefined) 0%
COc1cccc(NC(=O)c2ccc3nc(CCc4ccccc4)oc3c2)c1 4.14%
COc1ccc(S(=O)(=O)Nc2cccc3cccnc23)c(N)c1 2.13%
CC(Nc1ncnc2ccc(-c3ccc4c(c3)OCO4)cc12)c1ccco1 (centres undefined) 5.01%
Cc1ccccc1NC(=O)CSc1nc2ccc(Nc3nc(N4CCOCC4)nc(N4CCOCC4)n3)cc2s1 2.22%
NC(=O)C1CCN(C(=O)c2cccc(NC(=O)c3nsc4ccccc34)c2)CC1 2.7%
O=C(O)CSc1ccc(S(=O)(=O)N2CCCC2)cn1 -0.365% [at 56.1 µM]
COc1cccc(C2c3c(ncn(-c4cccc(Br)c4)c3=N)Oc3ccc4ccccc4c32)c1 (centres undefined) 3.6%
COC(=O)Cc1ccc(N(Cc2ccccc2F)S(=O)(=O)c2ccc(Br)cc2)cc1 5.26%
Cc1cc(=O)oc2cc(OC(C)C(=O)Nc3ccc(N4CCOCC4)cc3)ccc12 (centres undefined) 2.14%
Cc1cccc(Nc2nc(-c3ccccc3)cs2)n1 8%
O=S(=O)(c1cccc(C(F)(F)F)c1)N1CCN(c2nc(-c3cccs3)nc3ccccc23)CC1 -0.0669%
O=C(NCCCO)C(=O)Nc1c2c(nn1-c1ccccc1)CSC2 7.79%
Cc1ccc(C)c(N2C(=O)N(Cc3c(F)cccc3Cl)c3ccccc3S2(=O)=O)c1 1.47%
CC1(C)C(=O)Nc2ccccc2N1C(=O)COC(=O)Cn1cnc2ccccc2c1=O 3.91% [at 56.1 µM]
CCC1(C)CC(=O)c2c(ccc3oc(C(=O)Nc4ccc(C(C)=O)cc4)c(C)c23)O1 (centres undefined) 5.06%
Cc1ccc(NC(=O)CSc2nc(CSc3ccc(C)cc3)cc(=O)[nH]2)cc1 0%
Cc1ccc(C(=O)NC2CCN(C#N)CC2)cc1 1.25%
Cc1cccc(N2CCN(C(=O)c3cccc(S(=O)(=O)N4CCc5ccccc5C4)c3)CC2C)c1 (centres undefined) 0%
CCc1ccc(NC(=O)CN2CCSc3ccc(S(=O)(=O)N4CCCC4)cc32)cc1 8.88%
COc1ccc(C(=O)NCc2cn3ccccc3n2)cc1 4.76%
COC(=O)c1ccc(NC(=O)c2cnn(-c3ccc(Cl)cc3)c2C2CCN(C(=O)OC(C)(C)C)CC2)cc1 -1.06%
CCn1c(COc2ccccc2)nnc1SCC(=O)NCc1ccco1 -2.53%
Cc1ccc(-n2ncc3c(NCCCn4ccnc4)ncnc32)cc1Cl 13%
